Assay results from the supplement of paper PMC6555819.

Experiments:
Test in all cases: PBM binding z-score (relative to random genomic background probes); higher = stronger binding; sequences stand for … in GC…GCGATTGACAGCGTAGAATGAAGG
[1] = test system: FXR:RXRa (NR concentration 270 nM, RXRa partner concentration 90 nM)
Method in brief: (§1)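 Binding buffer was PBS pH 7.4 with 2% milk, 0.02% Triton X-100, 1 mM DTT, 0.2 mg/mL BSA and 0.4 mg/ml salmon testes DNA. In it, ligand-free nuclear receptor dimers were incubated 1 h on custom Agilent 4×180K protein-binding microarrays carrying double-stranded probes. Antibodies against each partner (one per run) detected binding, and z-scores were calculated against random background probes after regression normalization of scanned fluorescence.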

[2] = test system: LXRa:RXRa (NR concentration 270 nM, RXRa partner concentration 90 nM)
Method in brief: as §1

[3] = test system: LXRa homodimer (NR concentration 270 nM)
Method in brief: as §1

[4] = test system: LXRb:RXRa (NR concentration 270 nM, RXRa partner concentration 90 nM)
Method in brief: as §1

[5] = test system: LXRb homodimer (NR concentration 270 nM)
Method in brief: as §1

[6] = test system: PPARa:RXRa (NR concentration 270 nM, RXRa partner concentration 90 nM)
Method in brief: as §1

[7] = test system: PPARg:RXRa (NR concentration 180 nM, RXRa partner concentration 90 nM)
Method in brief: as §1

[8] = test system: PPARg:RXRa 270nM:90nM, anti-RXR (NR concentration 270 nM, RXRa partner concentration 90 nM)
Method in brief: as §1

[9] = test system: PPARg:RXRa 30nM:10nM, anti-RXR (NR concentration 30 nM, RXRa partner concentration 10 nM)
Method in brief: as §1

[10] = test system: PPARg:RXRa 90nM:30nM, anti-RXR (NR concentration 90 nM, RXRa partner concentration 30 nM)
Method in brief: as §1

[11] = test system: PPARg:RXRa DBDmut IVT, anti-RXR (DBD mutation: RXRa K156A/R161A, NR concentration 270 nM, RXRa partner concentration 90 nM)
Method in brief: as §1

[12] = test system: PPARg:RXRa IVT, anti-PPARg (NR concentration 270 nM, RXRa partner concentration 90 nM)
Method in brief: as §1

[13] = test system: PPARg DBDmut:RXRa IVT, anti-PPARg (DBD mutation: PPARg1 K132A/R137A, NR concentration 270 nM, RXRa partner concentration 90 nM)
Method in brief: as §1

[14] = test system: PPARg DBDmut IVT, anti-PPARg (DBD mutation: PPARg1 K132A/R137A, NR concentration 270 nM)
Method in brief: as §1

[15] = test system: PPARg homodimer (NR concentration 180 nM)
Method in brief: as §1

[16] = test system: PXR:RXRa (NR concentration 270 nM, RXRa partner concentration 90 nM)
Method in brief: as §1

[17] = test system: PXR homodimer (NR concentration 270 nM)
Method in brief: as §1

[18] = test system: RARa:RXR (NR concentration 270 nM, RXRa partner concentration 90 nM)
Method in brief: as §1

[19] = test system: RARa homodimer (NR concentration 270 nM)
Method in brief: as §1

[20] = test system: RARb:RXRa (NR concentration 270 nM, RXRa partner concentration 90 nM)
Method in brief: as §1

| Sequence | PBM binding z-score [1] | PBM binding z-score [2] | PBM binding z-score [3] | PBM binding z-score [4] | PBM binding z-score [5] | PBM binding z-score [6] | PBM binding z-score [7] | PBM binding z-score [8] | PBM binding z-score [9] | PBM binding z-score [10] | PBM binding z-score [11] | PBM binding z-score [12] | PBM binding z-score [13] | PBM binding z-score [14] | PBM binding z-score [15] | PBM binding z-score [16] | PBM binding z-score [17] | PBM binding z-score [18] | PBM binding z-score [19] | PBM binding z-score [20] |
| --- | --- | --- | --- | --- | --- | --- | --- | --- | --- | --- | --- | --- | --- | --- | --- | --- | --- | --- | --- | --- |
| TGTCAAAGTTCAAAGGTAACATAAGTATCCACAC | 7.47 | 6.45 | 4.6 | 5.05 | 2.12 | 6.03 | 8.82 | 7.65 | 5.46 | 7.34 | 0.298 | 4.93 | 1.53 | 2.04 | 3.31 | 5.72 | 4.18 | 6.28 | 1.65 | 5.24 |
| GCTGTTAGTTGAAAGGGCAACCGAATGATTCTCG | 0.495 | 0.93 | -0.0723 | 0.717 | 0.0485 | 2.12 | 1.42 | 2.9 | 0.9 | 2.33 | 0.247 | 0.541 | 0.463 | 0.0066 | 1.39 | 0.665 | 0.0448 | 1.48 | 0.147 | 2.08 |
| ACTTATGGGTCAACGAGGTTATAGCACGCGTATA | 5.3 | 4.47 | 0.915 | 3.85 | 0.967 | 5.33 | 6.12 | 5.78 | 2.91 | 5.01 | 6.33 | 5.8 | 1.52 | 2.09 | 2.41 | 4.34 | 1.69 | 4.3 | 1.76 | 3.89 |
| AGAACGAGGGCACGCTTAGTTGATAGCAGAGTAG | 0.731 | 0.538 | -0.173 | 0.495 | -0.638 | 2.26 | 2.16 | 1.86 | 0.46 | 1.5 | 4.36 | 4.09 | 0.457 | 0.676 | 0.226 | 0.718 | -0.259 | 1.06 | -0.203 | 2.66 |
| TCGAGTGGGTTACCAATGGGGCATTCAGCTTTCT | -1.28 | 0.53 | -0.905 | 0.75 | -0.956 | 0.859 | -0.273 | 0.677 | 0.872 | 0.607 | 2.12 | 1.77 | -0.245 | -0.482 | -0.73 | -0.197 | -0.99 | -0.236 | -0.45 | 0.353 |
| CCGACTGGGGCATAAGCTTACCATAAGCCAGCCC | -0.673 | -0.689 | -0.589 | -0.747 | -1.15 | -0.16 | 0.765 | 1.04 | -0.348 | 0.228 | 2.59 | 1.57 | -1.09 | -1.16 | -0.394 | -0.775 | -0.649 | -0.694 | -0.632 | -0.11 |
| CCAGACAGGTGAGAAGGTAACCCAGCCTCGATTA | 0.179 | 0.277 | -0.0873 | 0.148 | 0.023 | 0.739 | 0.689 | 0.473 | -0.12 | 0.118 | 1.18 | 0.79 | -0.0117 | -0.618 | 0.918 | -0.0868 | 0.187 | 0.417 | 0.439 | 0.682 |
| CGTCCAAGGTCAATGGTCAGTGAAGAGATGACGG | 6.47 | 4.43 | 0.613 | 3.19 | 0.452 | 4.93 | 4.14 | 4.38 | 1.83 | 3.55 | 3.08 | 3.44 | 1.01 | -0.0239 | 2.84 | 3.33 | 1.16 | 3.98 | 0.654 | 5.08 |
| ATAACGAGGGCACGCTGAGTTGATAGCAGAGTAG | 0.657 | 1.11 | -0.0272 | 0.34 | 0.00771 | 2.24 | 2.45 | 1.88 | 0.803 | 1.22 | 4.2 | 4.09 | 1.98 | 1.47 | 0.669 | 1.83 | 0.518 | 1.04 | -0.277 | 2.61 |
| CCGACAGGGGCAAAGGTTACCATACTCAGTACGA | 2.65 | 2.32 | -0.14 | 2.73 | -0.622 | 4.74 | 7.39 | 7.14 | 5.17 | 7.95 | 0.215 | 3.27 | -0.209 | -0.953 | 1.78 | 3.35 | -0.101 | 5.32 | -0.576 | 2.89 |
| GCTGCTAGGTCAACTGATTGTCAGCTAAAGCTCG | 4.09 | 2.79 | -0.17 | 2.06 | 0.0753 | 3.54 | 2.73 | 3.13 | 0.683 | 2.12 | 4.92 | 4.51 | -0.116 | -0.522 | 0.898 | 1.19 | -0.593 | 2.27 | -0.584 | 4.25 |
| CCTATTAGTTGACCATTAGGGCAACCGAAGCTCG | 0.493 | 0.0846 | 0.475 | 0.224 | 0.396 | 0.454 | 0.203 | 0.612 | 0.0251 | 0.278 | 1.18 | 1.3 | -0.00387 | 0.76 | 1.65 | 0.111 | 0.563 | 0.412 | 1.35 | 1.04 |
| GGAACGAGGGAAAAGTTGATAGCATCTGTCGACG | -0.286 | -0.349 | -0.321 | -0.59 | -0.568 | 1.15 | 2.04 | 3.68 | 1.71 | 3.49 | -0.174 | 0.0196 | -0.986 | -1.13 | -0.562 | -0.557 | -0.343 | -0.659 | -0.0387 | -0.212 |
| CCATACGGGTCACGAGGTTATAGCACGACGAGCG | 6.99 | 4.32 | 0.528 | 3.79 | -0.0225 | 5.93 | 7.19 | 6.47 | 3.55 | 5.37 | 3.91 | 5.41 | 1.88 | 0.373 | 2.89 | 4.5 | 0.355 | 5.93 | 1.79 | 4.62 |
| GGAACGAGGGCAAGTTGATAGTAGAGTTTGATGG | 0.866 | 0.53 | -0.29 | 0.413 | -0.108 | 1.74 | 1.01 | 0.848 | 0.216 | 0.579 | 3.65 | 2.79 | 0.241 | -0.486 | 0.584 | 0.965 | 1.17 | 0.509 | 0.408 | 2.76 |
| CCGACTGGGGTAAGGTTACCATAACGCACAGCCA | 0.62 | 1.11 | -0.0991 | 1.31 | -0.565 | 2.14 | 2.11 | 2.5 | 0.595 | 1.71 | 1.25 | 2.26 | -0.489 | -1.25 | 0.783 | 0.899 | -0.126 | 1.55 | 0.484 | 1.3 |
| AGAATGAGGTTAAAATCAGGGAAACAGAATACAT | 2.65 | 2.59 | 0.234 | 2.08 | 0.345 | 3.69 | 2.3 | 2.46 | 0.879 | 1.7 | 2.34 | 2.5 | 0.82 | 1.18 | 0.858 | 1.17 | 0.655 | 1.9 | 0.961 | 1.59 |
| AGAACGAGGGCACGCTGAGTTGATAGAAGAGTAG | 0.553 | 0.362 | -0.441 | 0.106 | -0.925 | 2.09 | 2.05 | 1.54 | 0.398 | 1.11 | 3.93 | 3.46 | 0.756 | 0.00527 | 0.193 | 1.28 | -0.0963 | 0.661 | -0.807 | 2.31 |
